ATXN2 expr inh – ATXN2 expression inhibition | AID 1745845 | Potency, µM (series often up to 57 µM), inactives show top-dose activity change, negative = inhibition, most hits filed as inhibitors | HEK-293 ATXN2-luciferase reporter, luminescence, 24 h | hit rate 0.72% among 360,000; note: potency is the fitted concentration of half-maximal effect; % is set by controls: 0 for no effect and ±100 for the full control effect; nearly all actives have a fitted effect of over 55% in size
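ATXN2-luciferase reporter cells (luciferase flanked by upstream and downstream ATXN2 gene portions) were treated 24 h at 37 °C with compounds at up to 57 uM. SteadyGlo luminescence gave expression; GF-AFC fluorescence gave viability.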
LDHA block – LDHA (human) enzyme inhibition. P00338. purified LDHA, NADH/diaphorase-resazurin fluorescence; stronger effect = lower value. activity change, % (values are at about 110 or 230 µM). hit rate 0.15% among 480,000. AID 1347041; in the data active = activity change below about -30%; inconclusive = mostly about -25% to -30%;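 note: plate controls were DMSO wells for no effect and wells without enzyme for full effect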
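Remaining NADH was detected by diaphorase (0.133 mg/mL) converting 37 µM resazurin to fluorescent resorufin, read at 0 and 20 minutes. The preceding 5-minute room-temperature reaction used 2 nM LDHA, 0.2 mM sodium pyruvate and 0.06 mM NADH at pH 7.4.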
IDH1 R132H inh – inhibitors of human mutant IDH1 R132H; hit rate 0.093% among 390,000; Potency, µM (highest dose often 76.6 µM), without a hit: at the top dose activity change, negative = inhibition, usual class: inhibitors; O75874; AID 602179; IDH1-R132H enzyme, NADPH consumption, diaphorase/resazurin fluorescence; note: potency is the fitted concentration of half-maximal effect; % is set by controls: 0 for no effect and ±100 for the full control effect; nearly all actives have a fitted effect of over 65% in size
Target sequence (O75874 whole entry R132H, stated change not applied): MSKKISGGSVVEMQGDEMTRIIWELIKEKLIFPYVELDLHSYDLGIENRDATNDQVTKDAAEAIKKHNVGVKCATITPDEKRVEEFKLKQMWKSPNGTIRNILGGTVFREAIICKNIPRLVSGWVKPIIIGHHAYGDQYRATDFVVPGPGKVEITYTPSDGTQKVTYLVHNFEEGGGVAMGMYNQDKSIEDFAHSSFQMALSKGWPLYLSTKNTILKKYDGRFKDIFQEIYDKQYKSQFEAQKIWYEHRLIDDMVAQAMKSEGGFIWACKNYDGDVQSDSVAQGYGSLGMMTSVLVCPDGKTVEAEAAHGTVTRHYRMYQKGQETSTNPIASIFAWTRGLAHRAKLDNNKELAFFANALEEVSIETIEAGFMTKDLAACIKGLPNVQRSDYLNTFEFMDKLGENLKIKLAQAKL
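IDH1-R132H (0.5 ug/mL dispensed) in pH 7.5 Tris buffer was preincubated 30 min with compound, then given a substrate mix of 0.016 mM NADPH and 2 mM alpha-KG for 80 min at room temperature; remaining NADPH was read by diaphorase/resazurin fluorescence.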
TGFb inhibitor – inhibitors of TGF-b signaling; Potency, µM (series often up to 46.1 µM), for inactives: top-dose activity, negative = inhibition, usual class: inhibitors; HepG2 CAGA-GFP TGF-b/SMAD3 reporter, GFP fluorescence, 18 h; TGF-beta stimulated, 500 pg/mL final; hit rate 1.2% among 410,000; note: potency is the fitted concentration of half-maximal effect; % is set by controls: 0 for no effect and ±100 for the full control effect; nearly all actives have a fitted effect of over 65% in size
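Inhibition of TGF-beta-driven CAGA-GFP reporter expression in HEPG2 cells is measured by cellular GFP fluorescence after 18 h stimulation with 500 pg/mL recombinant TGF-beta in 1% FBS medium at 37 degrees C.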
HepG2 viability – kills HepG2 cells in TGF-b inhibitor counter-screen | AID 588856 | hit rate 0.76% among 410,000 | HepG2 CAGA-GFP viability, ATP luminescence, 18 h | Potency, µM (top dose mostly 46.1 µM), for the others: at the highest dose activity change, negative = cytotoxicity, usual class: cytotoxic; note: potency is the fitted concentration of half-maximal effect
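HepG2 CAGA-GFP cells (1000/well, DMEM with 1% FBS) received compound, then TGF-beta at 500 pg/mL final, and were incubated 18 hours at 37 degrees C. Viability was read by CellTiter-Glo luminescence. Media-only wells were set as complete cell-killing and DMSO as no toxicity.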
S2 tox – reduces viability in counter-screen for ATXN expression inhibitors | S2 cells (HEK-293 line with an ATXN2-luciferase reporter) viability, CellTiter-Fluor protease fluorescence, 24 h | Potency, µM (top dose mostly 56.7 µM), most hits filed as cytotoxic | hit rate 0.49% among 400,000 | AID 651635; note: potency is the fitted concentration of half-maximal effect; nearly all actives have a fitted effect of over 40% in size
Active calls of the source: *; ! = not confirmed by another sample. In the library only some 2.2% were active in any assay of this set; here they are far more common. Unless noted, calls come from the whole dose curve; as a rule, active = well fitted curve in the direction sought with a large enough effect; inconclusive = small, poorly fitted or top-dose-only effect, or another doubt; inactive = no such curve, though single readings can be large; an effect the other way counts as inactive or inconclusive.

Screening CCCCCCC[n+]1ccc(/C=C/c2c(C)[nH]c3ccccc23)cc1 returned TGFb inhibitor 388% and HepG2 viability -111%.
`CC1=C(CC[C@@H](C)CO)OC2CC3C4CCC5CC(O)CCC5(C)C4CC(=O)C3(C)C12` (some centres undefined) gave ATXN2 expr inh 25µM*, LDHA block -4, IDH1 R132H inh 2%, TGFb inhibitor 2%, HepG2 viability -25% and S2 tox inconclusive.
Cc1ccc(NC(=O)CNc2cccc(S(=O)(=O)N3CCOCC3)c2)cc1F was read as ATXN2 expr inh -27%, LDHA block -3, IDH1 R132H inh -11%, TGFb inhibitor 0%, HepG2 viability -5% and S2 tox inactive.
`Cc1cc(NC(=O)CCNS(=O)(=O)c2cc(Br)cnc2N)ccc1Br` gave ATXN2 expr inh -17%, LDHA block 4, IDH1 R132H inh 10%, TGFb inhibitor 11µM*, HepG2 viability -37% and S2 tox inactive.
C[C@H]1CCCCO[C@H](CN(C)C(=O)C2CCCCC2)[C@@H](C)CN([C@@H](C)CO)C(=O)c2cc(NC(=O)NC3CCCCC3)ccc2O1 was read as ATXN2 expr inh -5%, LDHA block 2, IDH1 R132H inh 0%, TGFb inhibitor -3%, HepG2 viability -21% and S2 tox 25µM*.
For COC(=O)c1cn(NC(=O)c2cc([N+](=O)[O-])ccc2F)c(=O)c2ccccc12 the results were ATXN2 expr inh 1.1µM*, LDHA block -5, IDH1 R132H inh 2%, TGFb inhibitor -18%, HepG2 viability -6% and S2 tox inactive.
For COc1ccc(-c2cc(C(F)(F)F)nc(S(C)(=O)=O)n2)cc1 the results were ATXN2 expr inh inconclusive, LDHA block -9, IDH1 R132H inh 21%, TGFb inhibitor 3.5µM*, HepG2 viability -101% and S2 tox 18µM*.
For CCN(CC)c1ccc2c(-c3ccc(S(=O)(=O)O)cc3S(=O)(=O)[O-])c3ccc(=[N+](CC)CC)cc-3oc2c1 the results were ATXN2 expr inh inconclusive, LDHA block -232*, IDH1 R132H inh inconclusive, TGFb inhibitor 32%, HepG2 viability -25% and S2 tox 13µM*.
Screening O=C(O)C1CCCN1C(=O)C12CC3CC(CC(C3)C1)C2 (centres undefined) returned ATXN2 expr inh 2%, LDHA block -1, IDH1 R132H inh 15%, TGFb inhibitor 17%, HepG2 viability 10% and S2 tox inactive.
CCOC(=O)Nc1ccc2c(c1)C(=NNC(N)=S)c1ccccc1-2 was read as ATXN2 expr inh inconclusive, LDHA block -2, IDH1 R132H inh 5%, TGFb inhibitor inconclusive and HepG2 viability 8.9µM*.
`COc1cc(/C=C(\C#N)c2nc3ccc(C)cc3[nH]2)c([N+](=O)[O-])cc1OC` gave ATXN2 expr inh -3%, LDHA block -4, IDH1 R132H inh 7%, TGFb inhibitor 26%, HepG2 viability -13% and S2 tox inactive.
`FC(F)(F)c1cc(CCN2CCNC[C@@H]2CC2CCCCC2)cc(C(F)(F)F)c1` gave ATXN2 expr inh 22µM*, LDHA block 8, IDH1 R132H inh -4%, TGFb inhibitor inconclusive and HepG2 viability -100%.
Screening COc1ccccc1NC(=O)COC(=O)c1ccc([N+](=O)[O-])s1 returned LDHA block 3, IDH1 R132H inh 3%, TGFb inhibitor inconclusive, HepG2 viability -13% and S2 tox inactive.
Screening Cc1ccc(-n2ncc3c(NCCCN4CCOCC4)ncnc32)cc1C returned ATXN2 expr inh 20%, LDHA block -9, IDH1 R132H inh -7%, TGFb inhibitor -27%, HepG2 viability -26% and S2 tox inactive.
Screening Cc1ccc(-c2cnc3c(Nc4cccc(OC(F)(F)C(F)F)c4)nccn23)cc1 returned ATXN2 expr inh 1%, LDHA block -39*, TGFb inhibitor -15%, HepG2 viability -36% and S2 tox inactive.
Screening CS(=O)(=O)Cc1ccc(C(=O)OCc2cc(=O)oc3cc4c(cc23)CCC4)cc1 returned LDHA block 0.
Cc1cc2c(cc1C)N[C@]1(C[C@H]3CCCC(=O)N4CC[C@@H](C1)[C@@H]34)C(=NC(C)(C)CC(C)(C)C)N2 was read as ATXN2 expr inh -16%, LDHA block 8, IDH1 R132H inh 9%, TGFb inhibitor inconclusive, HepG2 viability 10µM*! and S2 tox inconclusive.
Cc1oc(-c2ccc(Cl)cc2)nc1CN1CCC(C(=O)NCCCN2CCCC(C)C2)CC1 (centres undefined) was read as ATXN2 expr inh inconclusive, LDHA block -3, IDH1 R132H inh -17%, TGFb inhibitor inconclusive, HepG2 viability 14µM* and S2 tox inconclusive.
Cc1ccccc1C(=O)Nc1ccc(C(=O)OCc2cc(=O)n3c4c(sc3n2)CCCC4)cc1 was read as LDHA block -3, IDH1 R132H inh 10%, TGFb inhibitor 11µM* and HepG2 viability 8.9µM*.
For Cn1cccc1/C=C1\SC(=Nc2cccc(O)c2)NC1=O the results were LDHA block -1, IDH1 R132H inh 4%, TGFb inhibitor inconclusive, HepG2 viability -12% and S2 tox 16µM*.
For Cc1ccc(-n2nnc(-c3nsc(NC(=O)c4ccc(C)c(C)c4)n3)c2C)cc1 the results were ATXN2 expr inh -10%, LDHA block -9, IDH1 R132H inh 15%, TGFb inhibitor -7%, HepG2 viability -12% and S2 tox inactive.
`COc1nn(-c2ccccc2)c(=O)c(Cl)c1Cl` gave ATXN2 expr inh inconclusive, LDHA block -3, IDH1 R132H inh 8%, TGFb inhibitor 14µM*, HepG2 viability 14µM* and S2 tox inconclusive.
For Cc1ccccc1CNC(=O)CC(C)C the results were LDHA block 4.
`CCCCCCN1C[C@H](n2cc(COC(=O)c3ccccc3)nn2)[C@@H](O)C[C@@H]1c1ccc(C)cc1` gave ATXN2 expr inh inconclusive, LDHA block 4, IDH1 R132H inh 9%, TGFb inhibitor inconclusive, HepG2 viability 10µM* and S2 tox inconclusive.
For CCN1C(=O)/C(=C\C=C\c2ccccc2[N+](=O)[O-])SC1=S the results were ATXN2 expr inh -31%, LDHA block 4, IDH1 R132H inh 6%, TGFb inhibitor 2%, HepG2 viability 9% and S2 tox inactive.
O=C(Cc1ccc2c(c1)OCO2)NN=Cc1ccc([N+](=O)[O-])o1 was read as ATXN2 expr inh inconclusive, LDHA block 1, IDH1 R132H inh 1%, TGFb inhibitor 10µM*, HepG2 viability -102% and S2 tox inconclusive.
For CCOc1ccc(OCC(=O)Nc2sc3c(c2C(=O)N2CCOCC2)CCCC3)cc1 the results were LDHA block -4.

Screening data (PubChem BioAssay)
